# Test results: paper PMC11006913
# Target: HOXC10 (Homo sapiens, UniProt Q9NYD6 254-340)
# Assay: PBM; 200 nM protein, PBS
# Conditions: dsDNA, one strand shown
# Sequence of HOXC10 (Homo sapiens, UniProt Q9NYD6 254-340) (Q9NYD6 254-340): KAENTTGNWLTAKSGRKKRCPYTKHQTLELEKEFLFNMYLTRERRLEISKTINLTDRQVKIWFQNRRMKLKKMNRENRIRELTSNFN
row,Sequence,binding signal
1,CAGAGGGA,"10.1 upbm affinity estimate (log intensity, higher = more binding, comparable within an allelic series)"
2,CGTGAATA,"10.7 upbm affinity estimate (log intensity, higher = more binding, comparable within an allelic series)"
3,CTCAGGAA,"10.1 upbm affinity estimate (log intensity, higher = more binding, comparable within an allelic series)"
4,GCATATAA,"11.4 upbm affinity estimate (log intensity, higher = more binding, comparable within an allelic series)"
5,ACGAAGCT,"10 upbm affinity estimate (log intensity, higher = more binding, comparable within an allelic series)"
6,GAAGCTGC,"10.1 upbm affinity estimate (log intensity, higher = more binding, comparable within an allelic series)"
7,GAGCTGCC,"9.9 upbm affinity estimate (log intensity, higher = more binding, comparable within an allelic series)"
8,GCCTAATA,"11 upbm affinity estimate (log intensity, higher = more binding, comparable within an allelic series)"
9,CACTGACG,"10 upbm affinity estimate (log intensity, higher = more binding, comparable within an allelic series)"
10,ATAAAAAG,"12.1 upbm affinity estimate (log intensity, higher = more binding, comparable within an allelic series)"
11,AATGGTCC,"11 upbm affinity estimate (log intensity, higher = more binding, comparable within an allelic series)"
12,GGCGCAAA,"10.1 upbm affinity estimate (log intensity, higher = more binding, comparable within an allelic series)"
13,CCGAAGGA,"10 upbm affinity estimate (log intensity, higher = more binding, comparable within an allelic series)"
14,ATAACACC,"11.1 upbm affinity estimate (log intensity, higher = more binding, comparable within an allelic series)"
15,AATTGCAA,"11.1 upbm affinity estimate (log intensity, higher = more binding, comparable within an allelic series)"
16,CTTAAATA,"10.9 upbm affinity estimate (log intensity, higher = more binding, comparable within an allelic series)"
17,ACGCTGGA,"9.94 upbm affinity estimate (log intensity, higher = more binding, comparable within an allelic series)"
18,CGCCCCGA,"10.1 upbm affinity estimate (log intensity, higher = more binding, comparable within an allelic series)"
19,AGCTGGGC,"10 upbm affinity estimate (log intensity, higher = more binding, comparable within an allelic series)"
20,CTCTCCGA,"9.99 upbm affinity estimate (log intensity, higher = more binding, comparable within an allelic series)"

row,Sequence,binding signal
1,AGGCTTCG,"9.94 upbm affinity estimate (log intensity, higher = more binding, comparable within an allelic series)"
2,CTAGCCAG,"10.1 upbm affinity estimate (log intensity, higher = more binding, comparable within an allelic series)"
3,CCGAACTC,"9.95 upbm affinity estimate (log intensity, higher = more binding, comparable within an allelic series)"
4,ATTACAGG,"11.1 upbm affinity estimate (log intensity, higher = more binding, comparable within an allelic series)"
5,CAGCGCCC,"9.88 upbm affinity estimate (log intensity, higher = more binding, comparable within an allelic series)"
6,AAGCCTGG,"10.1 upbm affinity estimate (log intensity, higher = more binding, comparable within an allelic series)"
7,CCCGGGCG,"10.1 upbm affinity estimate (log intensity, higher = more binding, comparable within an allelic series)"
8,CAGCGCGG,"10 upbm affinity estimate (log intensity, higher = more binding, comparable within an allelic series)"
9,GCGGTGCC,"10 upbm affinity estimate (log intensity, higher = more binding, comparable within an allelic series)"
10,CCGGTGAC,"10 upbm affinity estimate (log intensity, higher = more binding, comparable within an allelic series)"
11,AATAATAG,"11.5 upbm affinity estimate (log intensity, higher = more binding, comparable within an allelic series)"
12,AGCTCTGC,"9.99 upbm affinity estimate (log intensity, higher = more binding, comparable within an allelic series)"
13,GCGAGTCC,"10.1 upbm affinity estimate (log intensity, higher = more binding, comparable within an allelic series)"
14,CTTCGACC,"9.95 upbm affinity estimate (log intensity, higher = more binding, comparable within an allelic series)"
15,AGCAGGGC,"10.1 upbm affinity estimate (log intensity, higher = more binding, comparable within an allelic series)"
16,CCGACTCG,"10.1 upbm affinity estimate (log intensity, higher = more binding, comparable within an allelic series)"
17,GGGGCTAC,"10.1 upbm affinity estimate (log intensity, higher = more binding, comparable within an allelic series)"
18,ACGCGAGC,"10.1 upbm affinity estimate (log intensity, higher = more binding, comparable within an allelic series)"
19,CTTTCTTC,"9.98 upbm affinity estimate (log intensity, higher = more binding, comparable within an allelic series)"

# Target: HOXC10 (Homo sapiens, UniProt Q9NYD6 254-340, K271E)
# Sequence (Q9NYD6 254-340 K271E): as the sequence (Q9NYD6 254-340) above, with K18E counted along it
# Assay: PBM; 200 nM protein, PBS
# Conditions: dsDNA, one strand shown
row,Sequence,binding signal
1,CAGAGGGA,"10.1 upbm affinity estimate (log intensity, higher = more binding, comparable within an allelic series)"
2,CGTGAATA,"10.7 upbm affinity estimate (log intensity, higher = more binding, comparable within an allelic series)"
3,CTCAGGAA,"10 upbm affinity estimate (log intensity, higher = more binding, comparable within an allelic series)"
4,GCATATAA,"11.2 upbm affinity estimate (log intensity, higher = more binding, comparable within an allelic series)"
5,ACGAAGCT,"10.1 upbm affinity estimate (log intensity, higher = more binding, comparable within an allelic series)"
6,GAAGCTGC,"10 upbm affinity estimate (log intensity, higher = more binding, comparable within an allelic series)"
7,GAGCTGCC,"9.88 upbm affinity estimate (log intensity, higher = more binding, comparable within an allelic series)"
8,GCCTAATA,"10.9 upbm affinity estimate (log intensity, higher = more binding, comparable within an allelic series)"
9,CACTGACG,"10.1 upbm affinity estimate (log intensity, higher = more binding, comparable within an allelic series)"
10,ATAAAAAG,"11.5 upbm affinity estimate (log intensity, higher = more binding, comparable within an allelic series)"
11,AATGGTCC,"10.9 upbm affinity estimate (log intensity, higher = more binding, comparable within an allelic series)"
12,GGCGCAAA,"10.1 upbm affinity estimate (log intensity, higher = more binding, comparable within an allelic series)"
13,CCGAAGGA,"9.98 upbm affinity estimate (log intensity, higher = more binding, comparable within an allelic series)"
14,ATAACACC,"10.8 upbm affinity estimate (log intensity, higher = more binding, comparable within an allelic series)"
15,AATTGCAA,"11 upbm affinity estimate (log intensity, higher = more binding, comparable within an allelic series)"
16,CTTAAATA,"10.7 upbm affinity estimate (log intensity, higher = more binding, comparable within an allelic series)"
17,ACGCTGGA,"10.1 upbm affinity estimate (log intensity, higher = more binding, comparable within an allelic series)"
18,CGCCCCGA,"9.97 upbm affinity estimate (log intensity, higher = more binding, comparable within an allelic series)"
19,AGCTGGGC,"10 upbm affinity estimate (log intensity, higher = more binding, comparable within an allelic series)"
20,CTCTCCGA,"9.97 upbm affinity estimate (log intensity, higher = more binding, comparable within an allelic series)"

row,Sequence,binding signal
1,AGGCTTCG,"10 upbm affinity estimate (log intensity, higher = more binding, comparable within an allelic series)"
2,CTAGCCAG,"10.1 upbm affinity estimate (log intensity, higher = more binding, comparable within an allelic series)"
3,CCGAACTC,"10 upbm affinity estimate (log intensity, higher = more binding, comparable within an allelic series)"
4,ATTACAGG,"10.9 upbm affinity estimate (log intensity, higher = more binding, comparable within an allelic series)"
5,CAGCGCCC,"9.95 upbm affinity estimate (log intensity, higher = more binding, comparable within an allelic series)"
6,AAGCCTGG,"10 upbm affinity estimate (log intensity, higher = more binding, comparable within an allelic series)"
7,CCCGGGCG,"10.1 upbm affinity estimate (log intensity, higher = more binding, comparable within an allelic series)"
8,CAGCGCGG,"9.95 upbm affinity estimate (log intensity, higher = more binding, comparable within an allelic series)"
9,GCGGTGCC,"10 upbm affinity estimate (log intensity, higher = more binding, comparable within an allelic series)"
10,CCGGTGAC,"10 upbm affinity estimate (log intensity, higher = more binding, comparable within an allelic series)"
11,AATAATAG,"11.2 upbm affinity estimate (log intensity, higher = more binding, comparable within an allelic series)"
12,AGCTCTGC,"9.97 upbm affinity estimate (log intensity, higher = more binding, comparable within an allelic series)"
13,GCGAGTCC,"10.1 upbm affinity estimate (log intensity, higher = more binding, comparable within an allelic series)"
14,CTTCGACC,"10 upbm affinity estimate (log intensity, higher = more binding, comparable within an allelic series)"
15,AGCAGGGC,"10.1 upbm affinity estimate (log intensity, higher = more binding, comparable within an allelic series)"
16,CCGACTCG,"10.1 upbm affinity estimate (log intensity, higher = more binding, comparable within an allelic series)"
17,GGGGCTAC,"10.1 upbm affinity estimate (log intensity, higher = more binding, comparable within an allelic series)"
18,ACGCGAGC,"10.1 upbm affinity estimate (log intensity, higher = more binding, comparable within an allelic series)"
19,CTTTCTTC,"10.1 upbm affinity estimate (log intensity, higher = more binding, comparable within an allelic series)"
